# Assay results reported in ChEMBL document CHEMBL3988442, “University of Dundee, Small-Polar-MMV Screening Library” (2021).
# Where “and” joins values, the source holds several entries; their conditions need not be identical. Identical values can stand only once. For some assays here: Results with a measured potency or affinity are listed apart.
# How the values were obtained:
# Parameters in all cases: scale not given: direction of the effect not stated beside the values
# [1] = target: Protein translocase subunit SecA (Escherichia coli (strain K12)) (UniProt P10408); experiment: Assay to Identify E. coli SecA ATPase Inhibitors; assay type: functional; details: 30 µM
# [2] = target: T1, Ubiquitin-activating enzyme e1, putative (Leishmania donovani (strain BPK282A1)) (UniProt E9BSI1); experiment: Leishmania donovani Ubiquitin Activating Enzyme (LdE1); assay type: functional; details: 30 µM
# T1 sequence (whole entry): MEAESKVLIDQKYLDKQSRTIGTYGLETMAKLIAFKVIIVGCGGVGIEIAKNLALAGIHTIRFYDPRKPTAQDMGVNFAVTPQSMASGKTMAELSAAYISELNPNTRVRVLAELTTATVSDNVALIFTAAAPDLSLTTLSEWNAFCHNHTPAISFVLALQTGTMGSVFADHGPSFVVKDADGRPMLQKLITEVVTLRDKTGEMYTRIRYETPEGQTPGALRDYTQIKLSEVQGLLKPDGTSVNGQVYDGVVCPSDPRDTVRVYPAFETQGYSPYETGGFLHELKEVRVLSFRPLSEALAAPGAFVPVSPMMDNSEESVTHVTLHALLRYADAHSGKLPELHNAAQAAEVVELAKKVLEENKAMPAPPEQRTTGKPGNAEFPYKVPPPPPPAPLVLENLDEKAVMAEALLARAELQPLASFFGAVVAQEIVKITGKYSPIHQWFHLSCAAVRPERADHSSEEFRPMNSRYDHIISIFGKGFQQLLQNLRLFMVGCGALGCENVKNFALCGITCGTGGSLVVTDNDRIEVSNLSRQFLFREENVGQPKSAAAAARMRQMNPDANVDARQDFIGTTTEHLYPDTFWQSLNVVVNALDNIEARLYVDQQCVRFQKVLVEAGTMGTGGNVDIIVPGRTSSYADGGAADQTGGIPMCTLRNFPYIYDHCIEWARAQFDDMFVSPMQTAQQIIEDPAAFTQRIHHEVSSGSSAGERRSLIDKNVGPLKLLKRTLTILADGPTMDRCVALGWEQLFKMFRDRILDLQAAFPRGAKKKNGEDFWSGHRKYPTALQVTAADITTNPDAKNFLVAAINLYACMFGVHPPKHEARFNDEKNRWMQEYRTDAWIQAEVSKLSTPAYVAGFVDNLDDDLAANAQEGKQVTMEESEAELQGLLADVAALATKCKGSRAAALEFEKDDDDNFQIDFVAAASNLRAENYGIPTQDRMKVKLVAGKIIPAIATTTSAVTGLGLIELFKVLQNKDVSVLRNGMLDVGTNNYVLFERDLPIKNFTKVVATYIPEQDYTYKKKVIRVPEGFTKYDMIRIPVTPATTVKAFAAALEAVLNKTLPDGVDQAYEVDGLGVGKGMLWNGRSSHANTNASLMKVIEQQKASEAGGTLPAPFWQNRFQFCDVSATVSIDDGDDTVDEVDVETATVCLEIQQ
# [3] = target: Sialic acid-binding Ig-like lectin 9 (Homo sapiens) (UniProt Q9Y336); experiment: Hs-Siglec9 ALPHAscreen SOP 20170721; details: 10 µM
# Trypanosoma cruzi = experiment: Trypanosoma cruzi phosphomannomutase and mannose-1-phosphate guanylyltransferase assay; assay type: functional; details: 10 µM
# [4] = target: T2, Arginase-2, mitochondrial (Homo sapiens) (UniProt P78540); experiment: in vitro enzyme assay to detect the production of urea directly proportional to the activity of Arginase II; assay type: functional; details: 33.3 µM; note: in the data most compounds retested in dose-response had high values
# T2 sequence (whole entry): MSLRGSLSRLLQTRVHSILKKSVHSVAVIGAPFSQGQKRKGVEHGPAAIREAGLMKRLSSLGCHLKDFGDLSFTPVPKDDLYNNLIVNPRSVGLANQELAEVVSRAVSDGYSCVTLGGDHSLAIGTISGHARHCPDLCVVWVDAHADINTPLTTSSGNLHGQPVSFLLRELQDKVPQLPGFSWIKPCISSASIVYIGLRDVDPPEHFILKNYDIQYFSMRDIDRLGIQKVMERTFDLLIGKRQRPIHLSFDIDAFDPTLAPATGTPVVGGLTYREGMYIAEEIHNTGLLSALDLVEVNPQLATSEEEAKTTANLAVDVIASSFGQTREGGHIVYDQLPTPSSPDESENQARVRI
# [5] = target: T3, Proteasome subunit beta (Trypanosoma cruzi) (UniProt O96673); experiment: Trypanosoma cruzi proteasome chymotrypsin-like activity (TcProtChymo) assay.; note: in the data most compounds retested in dose-response had high values; assay type: functional; details: 9.37 µM
# T3 sequence (whole entry): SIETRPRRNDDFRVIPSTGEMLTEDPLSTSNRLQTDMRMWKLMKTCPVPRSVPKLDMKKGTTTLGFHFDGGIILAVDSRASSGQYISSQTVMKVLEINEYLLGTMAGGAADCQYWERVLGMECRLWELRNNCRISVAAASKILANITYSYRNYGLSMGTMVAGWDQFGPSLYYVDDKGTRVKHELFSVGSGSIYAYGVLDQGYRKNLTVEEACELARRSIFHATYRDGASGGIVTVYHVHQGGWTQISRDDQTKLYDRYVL
# Homo sapiens = species: Homo sapiens; experiment: To identify inhibition of the IFN signalling (Jak-Stat) pathway via expression of an eGFP reporter gene under the control of an IFN-stimulated response element (ISRE) containing MxA promoter.; assay type: functional; details: 30 µM
# [6] = target: T4, Tyrosyl-tRNA synthetase, putative (Trypanosoma cruzi (strain CL Brener)) (UniProt Q4DSP6); experiment: Trypanosoma cruzi tyrosyl tRNA synthetase (TcYRS) _High Tyrosine SOP; assay type: functional; details: 30 µM; note: in the data most compounds retested in dose-response had high values
# T4 sequence (whole entry): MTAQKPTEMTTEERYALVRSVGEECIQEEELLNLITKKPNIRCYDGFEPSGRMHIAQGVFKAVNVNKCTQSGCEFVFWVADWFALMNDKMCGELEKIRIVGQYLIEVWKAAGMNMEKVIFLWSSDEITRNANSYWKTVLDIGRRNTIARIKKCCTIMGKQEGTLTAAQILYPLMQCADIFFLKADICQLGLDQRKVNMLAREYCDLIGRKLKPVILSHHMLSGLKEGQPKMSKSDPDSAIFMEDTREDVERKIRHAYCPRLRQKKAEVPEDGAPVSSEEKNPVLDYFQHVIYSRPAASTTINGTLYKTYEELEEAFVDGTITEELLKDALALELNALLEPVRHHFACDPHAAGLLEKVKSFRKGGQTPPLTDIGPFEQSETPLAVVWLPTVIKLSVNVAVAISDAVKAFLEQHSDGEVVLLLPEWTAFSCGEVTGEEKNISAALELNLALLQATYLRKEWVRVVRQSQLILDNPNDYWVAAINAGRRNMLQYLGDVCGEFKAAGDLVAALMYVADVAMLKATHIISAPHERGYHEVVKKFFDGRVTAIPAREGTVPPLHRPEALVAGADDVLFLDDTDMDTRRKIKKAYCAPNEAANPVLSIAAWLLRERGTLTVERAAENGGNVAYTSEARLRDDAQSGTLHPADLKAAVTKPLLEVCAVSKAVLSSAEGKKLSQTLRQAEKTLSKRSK
# [7] = target: T4, Tyrosyl-tRNA synthetase, putative (Trypanosoma cruzi (strain CL Brener)); experiment: Trypanosoma cruzi tyrosyl tRNA synthetase (TcYRS) SOP; assay type: functional; details: 30 µM
# [8] = target: Chromo domain-containing protein 1 (Saccharomyces cerevisiae (strain ATCC 204508 / S288c) (Baker's yeast)) (UniProt P32657); experiment: ScCHD-1 Enzyme Inhibition Assay; assay type: functional; details: 30 µM; note: in the data most compounds retested in dose-response had high values
# N/A = experiment: Trypanosoma cruzi proteasome luciferase counter-screen; assay type: functional; details: 9.37 µM
# Sequence of Sialic acid-binding Ig-like lectin 9 (Homo sapiens) (Q9Y336 whole entry): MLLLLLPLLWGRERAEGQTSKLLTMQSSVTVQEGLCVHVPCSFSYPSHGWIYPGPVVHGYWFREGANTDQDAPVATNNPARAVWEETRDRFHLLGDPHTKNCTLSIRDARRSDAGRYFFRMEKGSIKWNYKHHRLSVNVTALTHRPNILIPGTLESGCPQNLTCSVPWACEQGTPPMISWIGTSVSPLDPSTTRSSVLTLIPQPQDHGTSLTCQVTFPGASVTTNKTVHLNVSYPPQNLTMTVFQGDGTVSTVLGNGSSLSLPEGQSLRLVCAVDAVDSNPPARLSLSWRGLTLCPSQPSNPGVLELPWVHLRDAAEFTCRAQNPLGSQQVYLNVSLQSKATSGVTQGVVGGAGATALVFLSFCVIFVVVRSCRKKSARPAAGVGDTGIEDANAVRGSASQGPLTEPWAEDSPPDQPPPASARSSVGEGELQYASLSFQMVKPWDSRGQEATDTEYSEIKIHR
# Sequence of Protein translocase subunit SecA (Escherichia coli (strain K12)) (P10408 whole entry): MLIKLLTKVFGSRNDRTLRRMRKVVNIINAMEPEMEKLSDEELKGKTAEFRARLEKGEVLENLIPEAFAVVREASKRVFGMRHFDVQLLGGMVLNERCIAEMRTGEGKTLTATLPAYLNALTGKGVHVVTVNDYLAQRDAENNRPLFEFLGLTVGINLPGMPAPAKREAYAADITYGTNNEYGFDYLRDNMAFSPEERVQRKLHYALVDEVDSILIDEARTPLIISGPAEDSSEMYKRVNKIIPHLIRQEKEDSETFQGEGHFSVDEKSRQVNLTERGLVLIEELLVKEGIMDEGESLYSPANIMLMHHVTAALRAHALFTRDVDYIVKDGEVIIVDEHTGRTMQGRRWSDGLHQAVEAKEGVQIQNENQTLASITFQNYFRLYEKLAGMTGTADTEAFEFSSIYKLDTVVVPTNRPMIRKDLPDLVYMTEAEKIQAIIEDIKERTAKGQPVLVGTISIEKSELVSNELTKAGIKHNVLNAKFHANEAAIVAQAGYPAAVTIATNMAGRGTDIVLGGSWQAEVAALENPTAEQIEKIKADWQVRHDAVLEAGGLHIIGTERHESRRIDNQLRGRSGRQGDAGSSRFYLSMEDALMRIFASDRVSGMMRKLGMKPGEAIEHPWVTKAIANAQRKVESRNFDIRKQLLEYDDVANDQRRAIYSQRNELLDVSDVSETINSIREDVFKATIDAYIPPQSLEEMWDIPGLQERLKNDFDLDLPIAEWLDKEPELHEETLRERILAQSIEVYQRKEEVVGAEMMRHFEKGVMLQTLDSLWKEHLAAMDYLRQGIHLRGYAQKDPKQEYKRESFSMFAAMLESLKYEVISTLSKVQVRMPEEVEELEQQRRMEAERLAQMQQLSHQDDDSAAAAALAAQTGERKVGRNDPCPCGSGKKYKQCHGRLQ
# Sequence of Chromo domain-containing protein 1 (Saccharomyces cerevisiae (strain ATCC 204508 / S288c) (Baker's yeast)) (P32657 whole entry, the tested form may be a part): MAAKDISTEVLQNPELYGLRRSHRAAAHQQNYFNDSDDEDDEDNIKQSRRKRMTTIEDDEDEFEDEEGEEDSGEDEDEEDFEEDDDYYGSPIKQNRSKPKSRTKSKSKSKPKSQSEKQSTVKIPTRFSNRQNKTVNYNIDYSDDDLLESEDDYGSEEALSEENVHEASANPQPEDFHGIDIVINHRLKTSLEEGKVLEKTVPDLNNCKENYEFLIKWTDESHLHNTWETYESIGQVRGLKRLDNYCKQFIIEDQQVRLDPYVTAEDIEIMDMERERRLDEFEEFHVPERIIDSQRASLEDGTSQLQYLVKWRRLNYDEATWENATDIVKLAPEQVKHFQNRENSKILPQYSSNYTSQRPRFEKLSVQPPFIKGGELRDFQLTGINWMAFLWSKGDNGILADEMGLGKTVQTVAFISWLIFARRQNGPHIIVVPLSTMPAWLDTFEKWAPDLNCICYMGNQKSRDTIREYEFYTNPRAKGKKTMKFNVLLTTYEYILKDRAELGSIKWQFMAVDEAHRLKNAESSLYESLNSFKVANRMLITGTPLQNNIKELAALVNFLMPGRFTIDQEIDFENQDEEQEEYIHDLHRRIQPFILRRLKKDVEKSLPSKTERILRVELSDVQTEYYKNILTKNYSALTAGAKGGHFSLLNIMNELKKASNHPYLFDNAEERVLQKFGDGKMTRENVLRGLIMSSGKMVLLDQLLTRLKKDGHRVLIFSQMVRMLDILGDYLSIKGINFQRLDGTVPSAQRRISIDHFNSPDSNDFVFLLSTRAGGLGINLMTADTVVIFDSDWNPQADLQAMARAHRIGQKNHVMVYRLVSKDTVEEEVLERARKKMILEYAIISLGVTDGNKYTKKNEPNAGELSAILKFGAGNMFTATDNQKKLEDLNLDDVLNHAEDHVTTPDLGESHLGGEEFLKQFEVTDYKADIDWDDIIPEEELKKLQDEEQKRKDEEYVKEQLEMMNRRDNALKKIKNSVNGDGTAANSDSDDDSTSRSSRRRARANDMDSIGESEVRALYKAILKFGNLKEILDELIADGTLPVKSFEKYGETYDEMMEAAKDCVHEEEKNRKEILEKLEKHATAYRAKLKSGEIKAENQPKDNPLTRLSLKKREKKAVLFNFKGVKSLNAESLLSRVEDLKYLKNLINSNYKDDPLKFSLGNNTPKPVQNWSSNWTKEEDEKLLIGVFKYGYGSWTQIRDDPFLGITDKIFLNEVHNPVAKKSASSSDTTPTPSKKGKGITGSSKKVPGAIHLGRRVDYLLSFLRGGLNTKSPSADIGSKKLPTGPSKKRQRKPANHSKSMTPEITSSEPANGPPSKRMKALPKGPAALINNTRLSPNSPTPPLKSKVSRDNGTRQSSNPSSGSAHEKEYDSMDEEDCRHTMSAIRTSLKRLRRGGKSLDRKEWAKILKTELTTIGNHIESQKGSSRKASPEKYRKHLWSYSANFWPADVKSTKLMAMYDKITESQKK
SMILES,Percent Effect [1] [%],Percent Effect [2] [%],Percent Effect [3] [%],Percent Effect (Trypanosoma cruzi) [%],Percent Effect [4] [%],Percent Effect [5] [%],Percent Effect (Homo sapiens) [%],Percent Effect [6] [%],Percent Effect [7] [%],Percent Effect [8] [%],Percent Effect (N/A)
Cc1cnc(CN(C)C2CCN(Cc3nc4ccccc4n3C)C2)o1 (centres undefined),-2.3,16,-6.81,3.21,-4.43,22.6,-0.979,14.2,17.9,-12.5,–
COc1ccccc1OCCN1CCCC(c2cc(C(N)=O)[nH]n2)C1 (centres undefined),-3.66,2.67,8.25,-3.01,4.43,12,-0.623,2.63,5.13,-8.44,–
OCC1CCCCN1c1ccc(-c2nc(-c3ccccc3F)no2)cn1 (centres undefined),-2.19,-5.41,7.51,5.14,16.4,–,1.31,-0.532,4.88,86.3,–
NC(=O)c1ccc(S(=O)(=O)NC(=O)COc2ccc3c(c2)CCC3)cc1,-4.96,7.69,-3.01,8.54,0.82,4.01,4.26,3.35,10.8,6.22,–
Cc1cccc(-c2noc(CN3CCc4nn(C)c(=O)cc4C3)n2)c1,-3.9,16,1.97,-0.201,3.55,0.424,14.8,-5.79,-15.4,4.01,–
CN1[C@H](Cn2cccn2)C[C@@H]2CN(C(=O)Cc3cccs3)CC[C@@H]21,-4.49,11.7,-0.662,-3.56,-1.83,9.53,18.5,6.76,0,-10.4,–
Cn1cnc2c1CCN(Cc1cccc(OCC(N)=O)c1)C2,-0.391,15.4,-8.42,7.42,2.46,15.3,23.1,3.35,18.1,-7.71,–
Cc1nc(C)n(CC2CN(CCOCC(F)(F)F)CCO2)n1 (centres undefined),-1.11,0,2.9,0.602,2.22,0.594,6.11,-1.58,2.56,-2.07,–
CN(Cc1noc(C2CC2)n1)C1CCN(Cc2nnc(C3CC3)o2)C1 (centres undefined),4.16,15.6,-1.39,-6.16,1.02,17.4,20.4,6.86,16.5,-8.04,–
Cc1[nH]/c(=N\C(=O)c2csc(NCC(C)C)n2)sc1C,-5.08,5.41,2.69,-3.2,-2.45,–,20.5,5.85,21.9,0.249,53.4% and 61%
COCCO[C@H]1CCN(C(=O)c2cc(C)on2)[C@H]1Cc1ccccc1,-2.31,11.7,3.34,-1.88,-0.913,7.47,18.8,7.73,10,-5.82,–
CS(=O)(=O)NCC1CCCN(C(=O)c2cc3ccccc3o2)C1 (centres undefined),-0.17,28.6,3.25,3.36,-9.22,15.1,11.5,5.88,23.5,-10.2,–
Fc1cnc(N2CCOC3(CCN(Cc4ccsc4)CC3)C2)nc1,-0.851,3.9,-6.39,-6.52,6.88,–,4.01,11.1,7.69,-4.59,5.37% and 9.17%
Cc1cccc(C(=O)N2C[C@@H](OCc3cccnc3)[C@H]3OCCC[C@@H]32)n1,-3.43,11.7,-6.23,4.77,-4.45,21.6,5.3,8.95,7.69,112,–
Cc1c[nH]nc1C1CCCCN1C(=O)Cn1cc(Cl)cn1 (centres undefined),-0.928,14.7,-3.24,-2.96,3.1,15.1,7.7,3.17,10,-20.3,–
CC(C)NC(=O)[C@@H](NC(=O)N1CCN(c2ccc(Cl)cc2)CC1)C(C)C,-9.49,-5.41,-0.377,-3.78,-3.85,12.2,31.6,0.532,-4.88,-2.5,–
Cc1ccc(CN2CCC(c3nnc(CN4CCCCC4)n3C)CC2)o1,-5.23,0,2.13,-0.873,-0.35,5.99,1.11,1.6,4.88,3.06,–
CCCOCCCNc1nccc(-c2cn(C)nc2C)n1,-7.46,0,9.13,12.5,-3.85,13.7,36.5,5.85,17.1,-2.61,–
CCOC(=O)CNC(=O)c1cccnc1Oc1ccc(Cl)cc1,3.19,1.3,56.3,0.375,6.85,11.6,25.5,3.87,0,-12.4,–
CN(C)C(=O)CN1C(=O)CCC12CCN(Cc1ccc(F)cc1)CC2,-1.87,22.1,-5.35,0.188,3.2,18.1,14,9.66,15,-11.4,–
O=C1CCC2(CCCN(CCc3ccccc3)C2)N1Cc1cccnc1 (centres undefined),-0.897,22.1,-2.1,-2.44,2.28,18.8,4.75,12.6,10,-8.73,–
